Drawing on PubChem BioAssay, this text covers composite z-score and composite Z-score for 7 compounds.

The source made the active and inactive calls.

In one test the target is Albumin (Bos taurus) (UniProt P02769). Briefly: bovine serum albumin binders on microarray, profiling panel, artefact control for SMM control protein annotation, biochemical, small-molecule microarray, Alexa647 label, 635/667 nm fluorescence (AID 1118).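 Further: score merges 667 nm emission intensity and signal-to-noise per printed compound spot.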 The conditions noted are these: BSA-A647 binding, fluorescence 635 nm, higher = more signal.
A short description of test [1]: small-molecule microarray binders of probe aXIP, primary screen, biochemical, NeuroSMM set, 635/667 nm fluorescence (AID 1119).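 Further: probe is the protein aXip251-270 applied at 1 µg/mL to compound-printed slides; binding of probe to printed compounds measured as 667 nm fluorescence plus signal to noise.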 The conditions noted are these: higher = more signal, called active from +8 up or from −8 down.
Test [2] is described as follows: small-molecule binders of probe aNOTCH3, primary screen, biochemical, small-molecule microarray, 635/667 nm fluorescence (AID 1120).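 Further: probe is a biotin-tagged antibody raised against NOTCH3 rather than NOTCH3 protein; score merges spot fluorescence near 667 nm with spot signal to noise.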 As to conditions: higher = more signal.
Test [3] can be described thus: small-molecule binders of probe aNOTCH2, primary screen, biochemical, small-molecule microarray, 635/667 nm fluorescence (AID 1121).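 Further: score merges feature fluorescence read at 667 nm with its signal to noise.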 As to conditions: higher = more signal.
The target of test [4] is Carbonic anhydrase 2 (Homo sapiens) (UniProt P00918). The test can be described thus: CAII small-molecule binders, profiling panel, biochemical, small-molecule microarray, Alexa647-labelled CAII (AID 1122). The conditions noted are these: CAII-A647 binding fluorescence, higher = more signal.
Test [5] in a line: COS7 lysate on small-molecule microarray, probe aHis, 635 nm (AID 1123).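 Further: z-score combines 667nm fluorescence intensity with signal-to-noise per printed compound spot.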 The conditions noted are these: COS7 cell lysate, fluorescence, higher = more signal.
The nature of test [6]: compound binding in COS7 lysate, probe aLAP1, primary screen, cell lysate, small-molecule microarray (AID 1124).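 Further: lysate comes from COS7 cells expressing LAP1 and is applied at 0.3 µg/mL; score merges spot fluorescence near 667 nm with signal-to-noise over triplicate slides.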 The conditions noted are these: probe aLAP1, fluorescence, higher = more signal.
The next test deals with Sam68 (KHDRBS1). The test can be described thus: Sam68 small-molecule binders, primary screen, biochemical, small-molecule microarray, 635 nm fluorescence (AID 1125).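 Further: score merges 667 nm channel intensity with signal to noise over triplicate slides.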 As to conditions: small-molecule microarray binding, higher = more signal.
In test [7] the test system is Chordin-like protein 2 (CHRDL2). Briefly: CHRDL2 small-molecule binders, primary screen, biochemical, small-molecule microarray, 635 nm fluorescence (AID 1126).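 Further: printed compound slides probed with Chrdl2 protein at 4 µg/mL for 1 h at 4 C; score merges 667 nm emission intensity with signal to noise over three replicate slides.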 As to conditions: small-molecule microarray binding, fluorescence 635 nm; higher = more signal.
Test [8] has as its target Concanavalin-A (Canavalia ensiformis) (UniProt P02866). Briefly: ConA small-molecule binders, primary screen, artefact control for SMM control protein annotation, biochemical, small-molecule microarray, Alexa647 label, 635 nm (AID 1127).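 Further: z combines 667 nm emission intensity with signal-to-noise across three replicate slides.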 As to conditions: ConA-A647 binding fluorescence, higher = more signal.

Albumin (Bos taurus), sequence (P02769 whole entry, looked up): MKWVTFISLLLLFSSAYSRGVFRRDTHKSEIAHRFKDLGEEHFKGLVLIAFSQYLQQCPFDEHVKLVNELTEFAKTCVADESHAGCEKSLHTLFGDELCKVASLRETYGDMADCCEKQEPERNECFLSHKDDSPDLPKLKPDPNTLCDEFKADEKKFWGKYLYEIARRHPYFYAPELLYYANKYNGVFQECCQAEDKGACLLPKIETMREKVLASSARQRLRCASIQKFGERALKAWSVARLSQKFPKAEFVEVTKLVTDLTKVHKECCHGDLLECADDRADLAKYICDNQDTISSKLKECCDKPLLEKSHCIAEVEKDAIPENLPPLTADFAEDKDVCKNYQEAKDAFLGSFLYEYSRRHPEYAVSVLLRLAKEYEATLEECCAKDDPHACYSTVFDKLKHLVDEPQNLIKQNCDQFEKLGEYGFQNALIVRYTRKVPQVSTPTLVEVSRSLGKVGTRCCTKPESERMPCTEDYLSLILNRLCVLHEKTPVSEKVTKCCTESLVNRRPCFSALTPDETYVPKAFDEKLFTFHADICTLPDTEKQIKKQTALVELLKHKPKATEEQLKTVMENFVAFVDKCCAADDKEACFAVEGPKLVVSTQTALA
Concanavalin-A (Canavalia ensiformis), sequence (P02866 whole entry, looked up): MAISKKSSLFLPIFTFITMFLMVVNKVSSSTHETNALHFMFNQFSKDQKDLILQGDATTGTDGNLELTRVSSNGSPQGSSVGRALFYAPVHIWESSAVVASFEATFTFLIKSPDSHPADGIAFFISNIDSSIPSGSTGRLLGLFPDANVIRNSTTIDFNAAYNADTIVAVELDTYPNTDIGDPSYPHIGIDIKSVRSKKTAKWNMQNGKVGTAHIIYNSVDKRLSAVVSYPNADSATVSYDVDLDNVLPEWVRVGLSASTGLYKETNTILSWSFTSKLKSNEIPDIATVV

For the compound `C=CCN(Cc1ccccc1)C(=O)C(c1cccs1)N(CCOCCO)C(=O)/C=C\C(=O)O` (stereo not given), the composite z-score is -0.462 with Albumin (Bos taurus); -0.553 in test [2]; -0.165 in test [3]; 0.39 in [4]; -0.25 in [5]; -0.658 in [6]. Also, the composite z-score in the test with Sam68 (KHDRBS1) is -0.754; in test [7], -3.82; in [8], -1.33. The composite Z-score in test [1] was 0.131 (inactive).

Consider `CC1CC/C=C\[C@H]2OC34C=CCN(c5ccc(Cl)cc5)C(=O)[C@H]3N(CCO)C(=O)[C@]4(C)C2C(=O)O1` (stereo not given in full), for which the composite z-score in the test with Albumin (Bos taurus) is -0.0427; in test [2], -0.152; in test [3] it was -0.149; in [4], 0.902; in [5], -0.507; in test [6], 0.627. For the same compound, the composite z-score in the test on Sam68 (KHDRBS1) was 0.409; in [7], -0.961; in [8], -0.206. Moreover, the composite Z-score in test [1] is -0.0662 (inactive).

In the case of `O=C1C2C=CC(C(O)c3c(F)cccc3Cl)N(Nc3ccccc3)C2C(=O)N1c1ccccc1` (stereo not given), the composite z-score in the test with Albumin (Bos taurus) was determined as 0.876; in test [2], 0.418; in [3], 0.014; in test [4], 0.382; in [5] it was 2.81; in test [6] it was 0.045. Further, the composite z-score was 1.31 with Sam68 (KHDRBS1), -0.3 in test [7] and 1.14 in [8]. In [1], the composite Z-score is 0.229 (inactive).

As to `C=C(CCCC)/C(=C/C[C@@H](OC(C)=O)c1ccccc1OCCO)c1cnc2ccccc2c1`, the composite z-score is 0.263 with Albumin (Bos taurus); 0.033 in [2]; -0.0209 in test [3]; 0.684 in test [4]; 0.206 in test [5]; 0.719 in [6]. The figures for the composite z-score (with Sam68 (KHDRBS1); in test [7]; in [8]) were 0.97, 0.333 and 0.535, respectively. Further, the composite Z-score in test [1] is 0.523 (inactive).

`COc1ccc(CCNC(=O)[C@@]2(Sc3ccc(C)cc3)CC(=O)N(C3CCCCC3)[C@@H]2c2ccc(CO)cc2I)cc1`: the composite z-score in the test with Albumin (Bos taurus) was 0.805; in test [2], -0.0111; in [3], -0.0759; in [4] it was 0.513; in [5], 1.58; in test [6], 0.284. Besides, the values for the composite z-score (with Sam68 (KHDRBS1); in test [7]; in test [8]) were 1.31, 0.119 and 0.977, respectively. The composite Z-score in test [1] is 0.0371 (inactive).

Regarding `CN1C(=O)C2C=CC(C(O)C3CC=CCC3)N(NC(=O)OC(C)(C)C)C2C1=O` (stereo not given), the composite z-score with Albumin (Bos taurus) is 1.03; in [2], 0.178; in test [3] it was -0.121; in [4], 0.713; in test [5] it was 3.19; in test [6], 0.532. For the same compound, the composite z-score in the test with Sam68 (KHDRBS1) stood at 1.32; in [7], 0.547; in test [8], 0.627. Moreover, the composite Z-score in test [1] is 3.41 (inactive).

In the case of `O=C(C1N=C(c2ccc(OCCCO)cc2)N(c2ccccc2)O1)N1CCOCC1` (stereo not given), the composite z-score is 0.709 in the test with Albumin (Bos taurus); 0.237 in [2]; -0.0843 in test [3]; 0.557 in test [4]; 1.54 in test [5]; 0.255 in [6]. In addition, the composite z-score in the test with Sam68 (KHDRBS1) was 1.32; in test [7], -0.114; in test [8] it was 0.488. In test [1], the composite Z-score is 0.0285 (inactive).
